The antibiotic and cytotoxicity screens of Wong et al. (2023)
About 3,300 (8.5%) of roughly 39,000 compounds were called active. The sample holds actives, similar compounds and a random draw of the others, so the mix is not that of the screen.

Each compound was assayed on HepG2 (assay: cytotoxicity call (relative viability < 0.9)). Details: 10 µM.

Compound	cytotoxicity call
C[C@@H]1CCCCO[C@@H](CN(C)Cc2ccc(C(F)(F)F)cc2)[C@H](C)CN([C@@H](C)CO)C(=O)c2cc(NC(=O)CCCN(C)C)ccc2O1	inactive
COCC#Cc1cnc2c(c1)C(=O)N([C@H](C)CO)C[C@@H](C)[C@H](CN(C)C(C)=O)O2	inactive
CN(C)C(=O)[C@@H]1[C@@H](CO)[C@@H]2Cn3c(ccc(C4=CCCC4)c3=O)[C@H]1N2S(=O)(=O)c1cn(C)cn1	inactive
C[C@@H]1CN([C@H](C)CO)C(=O)Cc2cc(NC(=O)C3CC3)ccc2O[C@H]1CN(C)C(=O)Nc1ccc2c(c1)OCO2	inactive
CCOC(=O)[C@H](CCc1ccccc1)N[C@@H](C)C(=O)N1C(=O)N(C)C[C@H]1C(=O)O	inactive
C[C@@H]1CCCCO[C@@H](CN(C)S(=O)(=O)c2ccc(Cl)cc2)[C@H](C)CN([C@@H](C)CO)C(=O)c2cc(NC(=O)Cc3ccccc3)ccc2O1	inactive
C[C@@H]1CCCCO[C@H](CN(C)S(=O)(=O)c2ccc(F)cc2)[C@@H](C)CN([C@H](C)CO)C(=O)c2cc(NC(=O)NC3CCCCC3)ccc2O1	active
CC(=O)N[C@@H]1[C@@H](O)[C@H](O)[C@@H](CO)O[C@H]1O	inactive
C[C@H](CO)N1C[C@H](C)[C@H](CN(C)Cc2ccc3c(c2)OCO3)Oc2ccc(NS(C)(=O)=O)cc2C1=O	inactive
C[C@@H]1CCCCO[C@H](CN(C)Cc2ccc(C(F)(F)F)cc2)[C@@H](C)CN([C@H](C)CO)C(=O)c2cc(NC(=O)Nc3ccc4c(c3)OCO4)ccc2O1	active
C[C@H]1CN([C@@H](C)CO)C(=O)c2cc(NC(=O)Nc3ccc(C(F)(F)F)cc3)ccc2O[C@@H]1CN(C)Cc1ccc(C(=O)Nc2ccccc2N)cc1	inactive
COCC#Cc1cnc2c(c1)C(=O)N([C@H](C)CO)C[C@H](C)[C@@H](CN(C)S(=O)(=O)c1cccc(OC)c1)O2	inactive
CCN(CC)CCN(Cc1ccc(-c2ccc(C(F)(F)F)cc2)cc1)C(=O)Cn1c(SCc2ccc(F)cc2)nc(=O)c2c1CCC2	active
C[C@@H]1CCCCO[C@@H](CN(C)S(=O)(=O)c2ccccc2)[C@@H](C)CN([C@H](C)CO)C(=O)c2cc(NC(=O)Nc3ccc(C(F)(F)F)cc3)ccc2O1	inactive
COc1ccc(CN(C)C[C@H]2OCCCC[C@H](C)Oc3ccc(NC(=O)NC4CCCCC4)cc3C(=O)N([C@@H](C)CO)C[C@@H]2C)cc1	inactive
C(=N\Cc1cccnc1)/c1c2ccccc2cc2ccccc12	active
COc1cccc(S(=O)(=O)Nc2ccc3c(c2)[C@H]2C[C@H](CC(=O)NC4CCCCC4)O[C@H](CO)[C@H]2O3)c1	inactive
C[C@@H]1CN([C@H](C)CO)C(=O)c2cc(NC(=O)CCC(F)(F)F)ccc2O[C@H]1CN(C)Cc1ccc(-c2ccccc2)cc1	active
Cc1ccc2c(c1)c1nc3ccccc3nc1n2Cc1ccccc1	inactive
Cc1ccc(S(=O)(=O)N(C)C[C@@H]2OCCCC[C@H](C)Oc3ccc(NC(=O)Nc4ccc(F)cc4)cc3C(=O)N([C@@H](C)CO)C[C@H]2C)cc1	inactive

Compound	cytotoxicity call
C[C@H]1CCCCO[C@@H](CN(C)Cc2ccc(C(=O)O)cc2)[C@@H](C)CN([C@@H](C)CO)C(=O)c2cc(NC(=O)C3CCCCC3)ccc2O1	inactive
CCN(CC)C(=O)C(C#N)=Cc1cc(O)c(O)c([N+](=O)[O-])c1	inactive
CC(C)CN1C(=O)[C@@]2(c3ccc([N+](=O)[O-])cc3)CC(=O)N(CC34CC5CC(CC(C5)C3)C4)[C@@H]2c2ccc(CO)cc21	inactive
NS(=O)(=O)c1ccc(CCn2ccn(CC(=O)NCCC3=CCCCC3)c(=O)c2=O)cc1	inactive
COc1cccc(C(=O)Nc2ccc3c(c2)C(=O)N(C)[C@@H]2CC[C@H](CC(=O)NCC4CC4)O[C@@H]2CO3)c1	active
OCc1ccccc1O[C@@H]1O[C@H](CO)[C@@H](O)[C@H](O)[C@H]1O	inactive
Cc1ccc(S(=O)(=O)Nc2ccc3c(c2)C(=O)N([C@H](C)CO)C[C@H](C)[C@H](CN(C)C(=O)Nc2ccc(F)cc2)OCCCC[C@H](C)O3)cc1	inactive
COc1ccc(CN(C)C[C@H]2OCCCC[C@@H](C)Oc3ccc(NC(=O)Nc4ccc(OC)cc4)cc3C(=O)N([C@@H](C)CO)C[C@@H]2C)cc1	inactive
C[C@H](CO)N1C[C@H](C)[C@H](CN(C)C(=O)Nc2ccccc2)OCCCC[C@H](C)Oc2ccc(NC(=O)Nc3ccc4c(c3)OCO4)cc2C1=O	inactive
C[C@@H]1CN([C@@H](C)CO)C(=O)CCCn2nncc2CO[C@H]1CN(C)C(=O)Nc1ccccc1C(F)(F)F	inactive
COc1ccc(S(=O)(=O)Nc2ccc3c(c2)CC(=O)N([C@@H](C)CO)C[C@@H](C)[C@@H](CN(C)S(=O)(=O)c2ccccc2)O3)cc1	inactive
COc1ccc(C#Cc2ccc3c(c2)O[C@@H](CN(C)C(=O)CN2CCOCC2)[C@H](C)CN([C@@H](C)CO)S3(=O)=O)cc1	inactive
Cc1ccc(N2CC[C@@H](CN)C2)cc1	inactive
CC(C)N1C[C@H](C)[C@@H](CN(C)Cc2cccc(Cl)c2)Oc2c(NC(=O)c3ccncc3)cccc2C1=O	inactive
C[C@@H]1CCCCO[C@H](CN(C)C(=O)C2CCCCC2)[C@@H](C)CN([C@@H](C)CO)C(=O)c2cc(NC(=O)Nc3ccccc3)ccc2O1	active
Cc1noc(C)c1NC(=O)N(C)C[C@@H]1OCCCC[C@H](C)Oc2ccc(NS(=O)(=O)c3ccc(F)cc3)cc2C(=O)N([C@@H](C)CO)C[C@@H]1C	inactive
COc1ccc(NC(=O)Nc2ccc3c(c2)C(=O)N([C@H](C)CO)C[C@@H](C)[C@@H](CN(C)Cc2ccccc2)OCCCC[C@H](C)O3)cc1	inactive
Oc1cc(O)c2cc(O)c(-c3ccc(O)c(O)c3)[o+]c2c1.[Cl-]	inactive
COc1ccc(S(=O)(=O)N(C)C[C@@H]2OCCCC[C@@H](C)Oc3ccc(NC(=O)Nc4ccc(F)cc4)cc3C(=O)N([C@@H](C)CO)C[C@@H]2C)cc1	inactive
COc1ccc2c3c(n(c2c1)C)[C@@H](CO)N(Cc1cc(cc(c1)OC)OC)C[C@]13CN(C1)C(=O)CN1CCOCC1	inactive

Compound	cytotoxicity call
C[C@@H]1CN([C@@H](C)CO)S(=O)(=O)c2ccc(C#C[C@@H](C)O)cc2O[C@H]1CN(C)C(=O)Nc1ccccc1	inactive
COc1ccc(S(=O)(=O)Nc2ccc3c(c2)C(=O)N([C@H](C)CO)C[C@@H](C)[C@H](CN(C)C(=O)NC2CCCCC2)OCCCC[C@H](C)O3)cc1	inactive
C[C@H]1CN([C@@H](C)CO)C(=O)c2cc(NC(=O)Nc3ccc(C(F)(F)F)cc3)ccc2O[C@H]1CN(C)C(=O)Nc1ccc(F)cc1	inactive
Cn1c(=O)c2[nH]c(-[n+]3ccc(C(=O)O)cc3)nc2n(C)c1=O	active
COc1ccccc1C#Cc1ccc2c(c1)O[C@H](CN(C)Cc1ccncc1)[C@@H](C)CN([C@H](C)CO)S2(=O)=O	inactive
Cc1noc(C)c1NC(=O)N(C)C[C@@H]1OCCCC[C@@H](C)Oc2ccc(NC(=O)c3ccccc3)cc2C(=O)N([C@H](C)CO)C[C@H]1C	inactive
C[C@@H]1CN([C@@H](C)CO)C(=O)c2cccc(NC(=O)Nc3ccc(C(F)(F)F)cc3)c2O[C@H]1CN(C)Cc1ccc2c(c1)OCO2	inactive
C[C@@H]1CCCCO[C@@H](CN(C)S(=O)(=O)c2ccc(F)cc2)[C@H](C)CN([C@H](C)CO)C(=O)c2cc(NC(=O)C3CCCCC3)ccc2O1	active
C[C@@H]1CN([C@@H](C)CO)C(=O)c2cccc(NC(=O)Nc3ccccc3)c2O[C@H]1CN(C)Cc1ccc(Cl)c(Cl)c1	active
COc1ccc(CN(C)C[C@@H]2OCCCC[C@H](C)Oc3ccc(NC(=O)NC(C)C)cc3C(=O)N([C@H](C)CO)C[C@@H]2C)cc1	inactive
C[C@H]1CCCN(C(=O)CCNS(=O)(=O)c2ccc3c(c2)c(=O)n(C)c(=O)n3C)C1	active
COc1ccc(NC(=O)Nc2ccc3c(c2)C(=O)N([C@@H](C)CO)C[C@H](C)[C@@H](CN(C)Cc2ccccc2)OCCCC[C@@H](C)O3)cc1	inactive
C[C@H]1CN([C@@H](C)CO)C(=O)CCCn2cc(nn2)CO[C@@H]1CN(C)S(=O)(=O)c1ccc2ccccc2c1	inactive
Cc1sc(Nc2ccccc2)nc1-c1ccc(Cl)cc1	active
Cc1cc(=O)nc2[nH][nH]c(=S)n12	inactive
C[C@H](CO)N1C[C@H](C)[C@H](CN(C)C(=O)Nc2ccc(C(F)(F)F)cc2)Oc2ccc(NC(=O)Nc3ccc4c(c3)OCO4)cc2CC1=O	inactive
Cc1noc(C)c1NC(=O)Nc1ccc2c(c1)CC(=O)N([C@@H](C)CO)C[C@@H](C)[C@H](CN(C)C(=O)NC(C)C)O2	inactive
COc1ccc(CN(C)C[C@H]2Oc3ccc(NC(=O)Cn4cnnn4)cc3CC(=O)N([C@H](C)CO)C[C@@H]2C)cc1	inactive
COCCCN(C[C@]1(O)CC[C@H]2C3=CC=C4C[C@@H](O)CC[C@]4(C)[C@@H]3CC[C@@]21C)C(=O)O[C@H]1C[C@@H](C)CC[C@@H]1C(C)C	inactive
